Records with an inconclusive call do not appear. Values without a mark were called inactive. Calls of active or inactive are those of the source. Calls follow the shape of the dose curve; as a rule, active = well fitted curve in the direction sought with a large enough effect; inconclusive = small, poorly fitted or top-dose-only effect, or effect the other way, or another doubt; inactive = no such curve, though single readings can be large or run the other way. Square brackets hold non-standard residues; d marks the D form. Peptide text beside a SMILES is read from it. ξ: configuration not given here. ξL = CC(C)CC(N)C(=O)O

This test in a line: DH5-alpha competent E. coli microbial cell viability qHTS against the NCATS CANVASS Library (AID 1347377). As to viability signal change, negative = cytotoxic: 0% is about no effect. The settings on record: BacTiter-Glo ATP luminescence, overnight; series mostly up to 46.1 µM; viability signal change, negative = cytotoxic: at the top concentration. In outline:
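DH5-alpha E. coli suspension (0.9 OD culture diluted to 0.2 OD) exposed to compounds in an 11-point series, overnight at 37C, 5% CO2. Viability read as ATP by BacTiter-Glo luminescence after 20 min at room temperature.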
Background: qHTS replaces the single test concentration by a dilution series.
Take `O[C@H]1C=C2[C@H]3CN(Cc4cc5c(cc43)OCO5)[C@H]2C[C@@H]1O`: the compound was called inactive.
The same measure, in the same setting: the entry for `CC[C@@H](c1cc(OC)c(OC)cc1OC)[C@H](C)[C@@H](/C(C)=C/c1cc(OC)c(OC)cc1OC)c1cc(OC)c(OC)cc1OC` is “inactive”.
Turning to `C/C=C/c1cc2c(c(=O)o1)C(=O)[C@@H](O)[C@H](C)O2`, the compound was classed as inactive.
As to `CC[C@@H](C)[C@H]1NC(=O)C(CC(C)C)NC(=O)[C@@H](CC(C)C)NC(=O)[C@H](Cc2c[nH]c3ccccc23)NC(=O)CNC(=O)[C@@H](CC(N)=O)NC1=O` (stereo partly drawn) (cyclo(GW[dL][ξL][dI][dN])), the “viability signal change, negative = cytotoxic” value (shortened to “viability signal change”) was 22.3%.
Regarding `CN1CCc2cc3c(c4c2C1(C)C(=O)c1cc(O)ccc1-4)OCO3` (stereo not drawn), the “viability signal change” value is 4.64%.
The same measure, in the same setting: the figure for `COc1cc2c(cc1OC)[C@@H](c1ccc3c(c1)OCO3)C(C)[C@@H](C)C2=O` (stereo partly drawn) is 2.1%.
Regarding `CC(C)[C@@H]1CC(=O)c2coc3c2[C@H]1C[C@@H](C)C3=O`, the “viability signal change” value is 26.3%.
Still for that read-out and setting: the figure for `COc1cc2oc3ccccc3c(=O)c2cc1OC` is 2.33% [at 91.4 µM].
In the case of `COC(=O)[C@@]1(C)CCC[C@]2(C)c3cc(OC)ccc3CC[C@@H]12`, the “viability signal change” value is 27.1%.
The same measure, in the same setting: as for `COc1cc2ccc(=O)oc2c(O)c1O[C@@H]1O[C@H](CO)[C@@H](O)[C@H](O)[C@H]1O`, the figure is 14.6% [at 27.5 µM].
On to `CC[C@H]1[C@@H](C)[C@@H](c2cc(OC)c(OC)cc2OC)[C@H](C)[C@@H](c2cc(OC)c(OC)cc2OC)[C@@]12C=C(OC)C(=O)C=C2OC`, for which the compound was classed as inactive.
As for `O=C1CCC(=O)N(O)CCCCCNC(=O)CCC(=O)N(O)CCCCCNC(=O)CCC(=O)N(O)CCCCCN1`, the “viability signal change” value is -1.99%.
For `C=C1C[C@H]2O[C@@H]3[C@@H]4[C@H](CC[C@@](C)(O)[C@@H]42)[C@H](C)COC3(C)[C@@H](OC(=O)CCCCCCC)C[C@H]1O` (stereo partly drawn), the call was inactive.

The values are drawn from PubChem BioAssay (NCATS).
